Measured values: PubChem BioAssay AID1347150 (National Center for Advancing Translational Sciences (NCATS), 2019)
Inconclusive results are not listed. Activity calls are given as the source filed them. Calls follow the shape of the dose curve; as a rule, active = well fitted curve in the direction sought with a large enough effect; inconclusive = small, poorly fitted or top-dose-only effect, or another doubt; inactive = no such curve, though single readings can be large or run the other way. Numbered stars: 1 amine (or outer) side, 2 acyl side, 3 side chain; on linkers, the order of the positions; unused ones are H or OH. Bridge positions count the residues as written; N and C are the ends. Square brackets hold non-standard residues; d marks the D form. Peptide text beside a SMILES is read from it. I, II: the chains in the order shown. ξ: configuration not given here. Actinocin(9to1) = Cc1c2oc3c(C)ccc(C(=O)[*:1])c3nc-2c(C(=O)[*:2])c(N)c1=O; aThr = C[C@H](O)[C@H](N)C(=O)O; NMeV = CN[C@H](C(=O)O)C(C)C; ξNMeV = CNC(C(=O)O)C(C)C; ξV = CC(C)C(N)C(=O)O; Sar = CNCC(=O)O

What follows are molecules tested on Zika virus NS2B-NS3 protease (linked) (assay: Optimization screen NINDS AMC qHTS for Zika virus inhibitors: Linked NS2B-NS3 protease assay). Conditions: recombinant linked NS2B-NS3 protease, AMC fluorogenic substrate; series mostly up to 52.5 µM; activity change, negative = inhibition: at the top concentration.
Source text: Avindra Nath, Ph.D., National Institute of Neurological Disorders and Stroke (NINDS), Bethesda, MD
Radhakrishnan Padmanabhan, Ph.D., Georgetown University (GU), Washington D.C.
Zika Virus causes congenital defects, including microcephaly and is associated with Guillain-Barre syndrome, eningoencephalitis and myelitis in infected adult. […] Using a target-based approach, we hope to establish a screening paradigm to uncover novel, cell-active NS2B-NS3 protease (Zika Virus) specific inhibitors from NCATS' collection of small molecules using qHTS.
Four assay panel was created to identify potential Zika Virus inhibitors. Namely, (1) GU unlinked NS2B-NS3 AMC tagged protease qHTS, (2) GU unlinked NS2B-NS3 Rhodamine tagged protease qHTS, (3) NINDS linked NS2B-NS3 AMC tagged protease qHTS, (4) NINDS linked NS2B-NS3 Rhodamine tagged protease qHTS. Active compounds were re-acquired and re-screened to confirm inhibition. Inhibitors were further screened against various confirmatory and counterscreens in dose response format.
Early Translation Branch (ETB)
National Center for Advancing Translational Sciences (NCATS), Rockville, MD
National Institute of Health (NIH), Bethesda, Maryland
For the linked assay, Nath lab (NINDS) provided the purified linked NS2B-NS3 protease which is consists of hydrophilic domain of NS2B linked to the NS3 protease domain by a flexible (-GGGGSGGGG-) linker. Control compound aprotinin is obtained from Thermo Scientific (#78432; Waltham, Massachusetts). NS2B-NS3 AMC substrate (Bz-Nle-Lys-Arg-Arg-AMC; Nle-KRR-AMC) purchased from Bachem (#I-1995; Torrance, CA). Ac-VKTGKR-AMC purchased from Genscript or Bachem, Ac-FAAGKR-AMC purchased from Genscript, Ac-GLVKRR-AMC purchased from Genscript, Ac-LKKR-AMC purchased from Genscript.
NINDS AMC linked NS2B-NS3 protease qHTS protocol:
Briefly, 3 microL of Zika virus linked NS2B-NS3 protease (1 nM for linked final concentration), in assay buffer (10 mM Tris-HCl pH 8.0 with 0.01% Tween 20) was dispensed into a 1,536-well solid-bottom black plate (Greiner Bio One, Monroe, NC). Twenty-three nL of compounds (final concentration range 7.28 nM to 114 microM) or control Aprotinin (final concentration range 3.47 nM to 114 microM) were transferred via Wako Pin-tool (Wako Automation, Richmond, VA). Samples were incubated (room temperature, protected from light) for 15 minutes followed by a 1 microL AMC substrate addition of (final concentration of 10 microM; Km = 18.3 µM). Plates were then read immediately on a ViewLux High-throughput CCD imager (PerkinElmer, Waltham, MA) equipped with standard UV fluorescence optics (340(30) nm excitation, 450(20) nm emission) then incubated (room temperature, protected from light) for 15 minutes (~20% conversion). The change in fluorescence intensity over the 15-minute reaction period was normalized against no-inhibitor and no-enzyme controls and the resulting percent inhibition data were fitted to a 4-parameter Hill equation. Aprotinin was used as the intraplate control.

SMILES | activity change, negative = inhibition | Potency
CCCCOc1ccc(C2C(=O)N(C3CCCCC3)CC(=O)N2C2CCCCC2)cc1 (stereo not given) | -23.4% (inactive) | 
CO[C@H]1C[C@@H](O[C@@H]2/C(C)=C/C[C@@H]3C[C@@H](C[C@]4(CC[C@H](C)[C@@H](C5CCCCC5)O4)O3)OC(=O)[C@@H]3C=C(C)/C(=N/O)[C@H]4OC/C(=C\C=C\[C@@H]2C)[C@]43O)O[C@@H](C)[C@H]1O | -44.5% (inactive) | 
CC=CCC(C)C(O)C1C(=O)NC(CC)C(=O)N(C)CC(=O)N(C)C(CC(C)C)C(=O)NC(C(C)C)C(=O)N(C)C(CC(C)C)C(=O)NC(C)C(=O)NC(C)C(=O)N(C)C(CC(C)C)C(=O)N(C)C(CC(C)C)C(=O)N(C)C(C(C)C)C(=O)N1C (stereo not given) | 7.12% (inactive) | 
Cc1ccccc1CNc1ncnc2c1ncn2C1OC(CO)C(O)C1O (stereo not given) | -8.32% (inactive) | 
O=C(Nc1ccc([N+](=O)[O-])cc1Cl)c1cc(Cl)ccc1O | -11.4% (inactive) | 
CC(C)(C)CC(C)(C)c1ccc(OCCOCC[N+](C)(C)Cc2ccccc2)cc1 |  | inactive
CN1CCN(C(=O)CCN2C(=O)/C(=C\c3ccccc3F)SC2=S)CC1 | 9.29% [at 114 µM] (inactive) | 
CC[C@H](C)[C@H]1O[C@]2(CC[C@@H]1C)C[C@@H]1C[C@@H](C/C=C(\C)[C@@H](O[C@H]3C[C@H](OC)[C@@H](O[C@H]4C[C@H](OC)[C@@H](O)[C@H](C)O4)[C@H](C)O3)[C@@H](C)/C=C/C=C3\CO[C@@H]4[C@H](O)C(C)=C[C@@H](C(=O)O1)[C@]34O)O2 |  | inactive
CC(C)C[C@@H](NC(=O)[C@H](Cc1ccccc1)NC(=O)c1cnccn1)B(O)O | -1.73% [at 114 µM] (inactive) | 
Nc1ccn([C@@H]2O[C@H](CO)[C@@H](O)C2(F)F)c(=O)n1 | 7.77% [at 114 µM] (inactive) | 
Nc1ncnc2c1ncn2[C@@H]1O[C@H](CSCC[C@H](N)C(=O)O)[C@@H](O)[C@H]1O | -22.3% (inactive) | 
NC(=O)C(=O)O | 11.6% (inactive) | 
COc1c2occc2cc2ccc(=O)oc12 |  | inactive
N[C@H](C(=O)O)c1ccc(O)cc1 | -13.9% (inactive) | 
C[C@H]1O[C@@H](O[C@H]2CC[C@@]3(C)[C@H](CC[C@@H]4[C@@H]3C[C@@H](O)[C@]3(C)[C@@H](C5=CC(=O)OC5)CC[C@]43O)C2)C[C@H](O)[C@@H]1O[C@H]1C[C@H](O)[C@H](O[C@H]2C[C@H](O)[C@H](O[C@@H]3O[C@H](CO)[C@@H](O)[C@H](O)[C@H]3O)[C@@H](C)O2)[C@@H](C)O1 | -19.2% (inactive) | 
Cc1nc(Nc2ncc(C(=O)Nc3c(C)cccc3Cl)s2)cc(N2CCN(CCO)CC2)n1 |  | 355 µM (active)
Cc1c2oc3c(C)ccc(C(=O)N[C@@H]4C(=O)N[C@@H](C(C)C)C(=O)N5CCC[C@@H]5C(=O)N(C)CC(=O)N(C)[C@@H](C(C)C)C(=O)O[C@H]4C)c3nc-2c(C(=O)N[C@@H]2C(=O)N[C@@H](C(C)C)C(=O)N3CCC[C@@H]3C(=O)N(C)CC(=O)N(C)[C@@H](C(C)C)C(=O)O[C@H]2C)c(N)c1=O (I: [aThr]V[dP][Sar][NMeV] / II: [aThr]V[dP][Sar][NMeV]; ester I:1-I:C, II:1-II:C; linker I:N-II:N via Actinocin(9to1)) | -35.3% (inactive) | 
CC1O[C@@H](O[C@@H]2C(O)C[C@H](O[C@@H]3C(O)C[C@@H](OC4CC[C@@]5(C)C6CC(O)[C@@]7(C)C(C8=CC(=O)OC8)CC[C@@]7(O)C6CC[C@@H]5C4)OC3C)OC2C)CC(O)[C@H]1O (stereo not given in full) | 4.73% (inactive) | 
C[C@H](NC(=O)C(=O)Nc1ccccc1C(C)(C)C)C(=O)N[C@@H](CC(=O)O)C(=O)COc1c(F)c(F)cc(F)c1F | 3.42% (inactive) | 
C[C@H]1O[C@@H](O[C@H]2[C@@H](O)C[C@H](O[C@H]3[C@@H](O)C[C@H](O[C@H]4CC[C@]5(C)C6C[C@@H](O)[C@]7(C)[C@@H](C8=CC(=O)OC8)CC[C@]7(O)C6CC[C@@H]5C4)O[C@@H]3C)O[C@@H]2C)C[C@H](O)[C@@H]1O (stereo not given in full) | 0.817% (inactive) | 

SMILES | activity change, negative = inhibition | Potency
C[S+](CC[C@H](N)C(=O)O)C[C@H]1O[C@@H](n2cnc3c(N)ncnc32)[C@H](O)[C@H]1O (stereo not given in full) | -24.3% (inactive) | 
S=c1nc[nH]c2nc[nH]c12 |  | inactive
OC(c1cc(C(F)(F)F)nc2c(C(F)(F)F)cccc12)C1CCCCN1 (stereo not given) | 9.63% (inactive) | 
C[C@H]1O[C@@H](O[C@H]2[C@@H](O)C[C@H](O[C@H]3[C@@H](O)C[C@H](O[C@H]4CC[C@@]5(C)[C@H](CC[C@@H]6[C@@H]5C[C@@H](O)[C@]5(C)[C@@H](C7=CC(=O)OC7)CC[C@]65O)C4)O[C@@H]3C)O[C@@H]2C)C[C@H](O)[C@@H]1O | 6.73% [at 114 µM] (inactive) | 
O[C@@H](c1cc(C(F)(F)F)nc2c(C(F)(F)F)cccc12)[C@H]1CCCCN1 | 11.7% (inactive) | 
CC(C)C[C@H](NC(=O)[C@H](Cc1ccccc1)NC(=O)c1cnccn1)B(O)O | 7.56% (inactive) | 
O=c1cc(-c2ccccc2)oc2cc(O)c(O)c(O)c12 | -18.3% (inactive) | 
COc1c(C)c2c(c(O)c1C/C=C(\C)CCC(=O)O)C(=O)OC2 | -3.86% (inactive) | 
Cn1cnc([N+](=O)[O-])c1Sc1ncnc2nc[nH]c12 |  | inactive
CC(C)N=c1cc2n(-c3ccc(Cl)cc3)c3ccccc3nc-2cc1Nc1ccc(Cl)cc1 | -7.44% (inactive) | 
Cc1c2oc3c(C)ccc(C(=O)N[C@@H]4C(=O)N[C@H](C(C)C)C(=O)N5CCC[C@H]5C(=O)N(C)CC(=O)N(C)[C@@H](C(C)C)C(=O)O[C@@H]4C)c3nc-2c(C(=O)N[C@@H]2C(=O)N[C@H](C(C)C)C(=O)N3CCC[C@H]3C(=O)N(C)CC(=O)N(C)[C@@H](C(C)C)C(=O)O[C@@H]2C)c(N)c1=O (I: T[dV]P[Sar][NMeV] / II: T[dV]P[Sar][NMeV]; ester I:1-I:C, II:1-II:C; linker I:N-II:N via Actinocin(9to1)) |  | inactive
Nc1ncnc2c1ncn2[C@@H]1O[C@H](C[C@@H](N)CC[C@H](N)C(=O)O)[C@@H](O)[C@H]1O | -6.57% (inactive) | 
O=C1c2cccc3c2[C@@H](CCC3)CN1[C@@H]1CN2CCC1CC2 | -3.68% (inactive) | 
CCC(CC)(NC(=O)C(C)C)C(=O)N[C@@H](CCCN=C(N)N)C(=O)NC1(C(=O)NC(c2ccc(F)cc2)c2ccc(F)cc2)CCCC1 | 14.4% (inactive) | 
Nc1nc(=S)c2[nH]cnc2[nH]1 |  | inactive
COC(=O)Nc1nc2ccc(C(=O)c3ccccc3)cc2[nH]1 | 7.48% (inactive) | 
CCCCC(CC)CN=C(N)NC(N)=NCCCCCCN=C(N)NC(N)=NCC(CC)CCCC (stereo not given) |  | 19.2 µM (active)
Cc1c2oc3c(C)ccc(C(=O)N[C@@H]4C(=O)NC(C(C)C)C(=O)N5CCC[C@H]5C(=O)N(C)CC(=O)N(C)C(C(C)C)C(=O)O[C@@H]4C)c3nc-2c(C(=O)N[C@@H]2C(=O)NC(C(C)C)C(=O)N3CCC[C@H]3C(=O)N(C)CC(=O)N(C)C(C(C)C)C(=O)O[C@@H]2C)c(N)c1=O (stereo not given in full) (I: T[ξV]P[Sar][ξNMeV] / II: T[ξV]P[Sar][ξNMeV]; ester I:1-I:C, II:1-II:C; linker I:N-II:N via Actinocin(9to1)) | -2.5% (inactive) | 
CCc1nc(N)nc(N)c1-c1ccc(Cl)cc1 |  | inactive
CCOc1ccc(C2C(=O)N(C3CCCCCC3)CC(=O)N2CCc2ccc(Cl)cc2)cc1OC (stereo not given) | 2.88% (inactive) | 
